Screens deposited in PubChem by National Center for Advancing Translational Sciences (NCATS).
Shown are actives, neighbours in structure and some others; about 18% of the full set was active somewhere.
Gal4-VP16 FLuc: VP16 counterscreen qHTS for inhibitors of ROR gamma transcriptional activity; Drosophila S2 Gal4-VP16 UAS-luciferase, luminescence, 20 h; Potency, µM (doses to about 53.6 µM), usual class: inhibitors; hit rate 3.5% among 310,000;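 also: Gal4-VP16 expression switched on by copper sulfate through the metallothionein promoter; nearly all actives have a fitted effect of over 50% in size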
RORgamma inh: qHTS for inhibitors of ROR gamma transcriptional activity | Nuclear receptor ROR-gamma (Mus musculus), P51450 | AID 2551, 2010 | Potency, µM (series often up to 53.6 µM), actives largely listed as inhibitors | Drosophila S2 Gal4-RORgamma UAS-luciferase reporter, 20 h | hit rate 5.4% among 310,000; also: nearly all actives have a fitted effect of over 60% in size
Target sequence (P51450 whole entry, looked up, the tested form may be a part): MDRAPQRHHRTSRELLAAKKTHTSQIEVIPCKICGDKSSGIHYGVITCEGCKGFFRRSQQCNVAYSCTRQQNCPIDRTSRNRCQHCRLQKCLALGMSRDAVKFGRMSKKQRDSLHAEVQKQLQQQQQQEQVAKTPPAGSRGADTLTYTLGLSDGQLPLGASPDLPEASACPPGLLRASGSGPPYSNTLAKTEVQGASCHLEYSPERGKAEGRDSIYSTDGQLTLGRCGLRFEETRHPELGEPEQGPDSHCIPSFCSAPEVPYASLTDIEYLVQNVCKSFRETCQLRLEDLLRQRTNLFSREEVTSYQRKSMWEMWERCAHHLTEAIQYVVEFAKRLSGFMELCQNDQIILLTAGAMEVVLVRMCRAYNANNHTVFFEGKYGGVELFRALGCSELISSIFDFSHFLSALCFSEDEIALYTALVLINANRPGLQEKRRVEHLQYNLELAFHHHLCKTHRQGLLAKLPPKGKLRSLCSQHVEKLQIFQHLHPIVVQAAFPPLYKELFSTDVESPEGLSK
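Drosophila Schneider cells stably carrying a metallothionein-driven Gal4 DBD–ROR gamma fusion and a UAS-Photinus luciferase reporter were exposed to compound for 1 hr, then induced with copper sulfate (700 uM final) for 20 hr at ambient temperature before luminescence reading.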
LDHA inh: qHTS assay for inhibitors of human lactate dehydrogenase. purified LDHA, NADH/diaphorase-resazurin fluorescence; hits give low values. activity change, % (values are at about 110 or 230 µM). L-lactate dehydrogenase A chain (Homo sapiens), P00338. hit rate 0.15% among 480,000; in the data active = activity change below about -30%; inconclusive = mostly about -25% to -30%
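Enzyme activity of human lactate dehydrogenase 5 (2 nM; 0.06 mM NADH, 0.2 mM pyruvate, 5 min, RT) is measured via a resazurin/diaphorase fluorescence readout of residual NADH.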
IL-1B inflam inh: qHTS for Inhibitors of Inflammasome Signaling: IL-1-beta AlphaLISA Primary Screen; AID 743279, 2014; hit rate 4.7% among 360,000; THP-1 LPS/ATP IL-1B secretion, AlphaLISA, 16 h; hits give low values; activity change, % at 57.5 µM; in the data active = activity change below about -50%; inconclusive = mostly about -30% to -49%
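THP-1 cells pretreated 1 hr with compounds (up to 57.5 uM final), then stimulated with LPS (250 ng/mL final) plus ATP (1.25 mM final); secreted IL-1B measured by AlphaLISA after 16 hr, decreased signal indicating inhibition.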
TDP1 cell noCPT: qHTS for Inhibitors of human tyrosyl-DNA phosphodiesterase 1 (TDP1): qHTS in cells in absence of CPT; Potency, µM (top dose mostly 46.2 µM), actives largely listed as inhibitors; DT40 Tdp1-/- hTDP1 cells, no CPT, ATP luminescence, 48 h; hit rate 15% among 420,000; also: nearly all actives have a fitted effect of over 55% in size
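Stably hTDP1-transfected Tdp1-null chicken DT40 cells were treated with library compounds minus camptothecin and grown for at least 48 hr at 37 °C, after which cellular ATP was quantified by luminescence.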
DT40 TDP1 CPT: qHTS for Inhibitors of human tyrosyl-DNA phosphodiesterase 1 (TDP1): qHTS in cells in presence of CPT | chicken DT40 Tdp1-/-;hTDP1 cells + 20 nM CPT, ATP luminescence, 48 h | Potency, µM (top dose mostly 46.2 µM), actives largely listed as inhibitors | hit rate 12% among 420,000; also: nearly all actives have a fitted effect of over 55% in size
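Cell growth measured by CellTiter-Glo luminescence after a minimum 48 h, 37 C compound exposure with 20 nM CPT in Tdp1-knockout DT40 cells stably expressing hTDP1, seeded 400/well; qHTS titration format.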
Numbers stand for hits; . = inactive; ? = inconclusive; / = no result shown. Unless noted, calls follow the shape of the dose curve; as a rule, active = well fitted curve in the direction sought with a large enough effect; inconclusive = small, poorly fitted or top-dose-only effect, or another doubt; inactive = no such curve, though single readings can be large; an effect the other way counts as inactive or inconclusive.

SMILES	Gal4-VP16 FLuc	RORgamma inh	LDHA inh	IL-1B inflam inh	TDP1 cell noCPT	DT40 TDP1 CPT
CCC(C)n1c(SCC(=O)Nc2ccccc2C(=O)OC)nc2ccsc2c1=O (stereo not given)	/	/	.	/	18µM	16µM
Cc1occc1C(=O)N1N=C(C2CC2)CC1(O)C(F)(F)F (stereo not given)	?	7.9µM	.	.	.	.
Cc1cc(CNC(=O)COc2ccc(F)cc2)c2ccccc2n1	.	?	.	.	20.6µM	?
CCc1nnc(NC(=O)CSc2nccn2-c2ccccc2)s1	.	.	.	.	.	.
Cc1ccccc1N1CCN(S(=O)(=O)c2cccs2)CC1	.	.	.	-54	.	.
N#Cc1ccc(CCC(=O)c2cccs2)cc1	/	/	.	/	/	/
COc1ccc(CNC(=O)CN(Cc2ccco2)C(=O)CNS(=O)(=O)c2ccccc2)cc1	.	.	.	-67.1	.	?
CCc1nc2ccc(Cc3ccc4nc(CC)[nH]c4c3)cc2[nH]1	.	.	.	.	23.1µM	13µM
CCOC(=O)C(C)Sc1nnc(-c2ccccc2O)n1-c1ccc(C)cc1 (stereo not given)	5.6µM	3.2µM	.	.	?	.
Cc1ccc2[nH]c3nc(NN)nnc3c2c1	.	?	.	.	?	23.1µM
O=S(=O)(c1cccc(Br)c1)N1CCN(c2ccnc3cc(Cl)ccc23)CC1	?	.	.	.	21µM	?
COCCNC(=O)Cn1cc(S(=O)(=O)Cc2ccccc2Cl)c2ccccc21	/	/	.	/	.	.
COCc1ccc(-c2c(-c3cc(OC)cc(OC)c3)oc(=O)c3cc(OC)c(OC)cc23)cc1	/	/	.	.	20.6µM	16.4µM
O=C1OC2C3CC(C2Sc2ccc(Cl)cc2)C(C(=O)O)C13 (stereo not given)	/	/	.	/	/	/
CC1=C(C(=O)N(C(C)C)C(C)C)CC(CC(=O)NCCCN(C)C)C(=O)N1Cc1ccc(C(C)(C)C)cc1 (stereo not given)	/	/	.	.	?	?
Cc1ccc(NS(=O)(=O)c2cc3c4c(cccc4c2)C(=O)NC3=O)cc1C	?	?	.	.	8.2µM	6.51µM
CCN(CC)C(=O)C(Sc1nnnn1-c1c(C)cccc1C)c1ccccc1 (stereo not given)	/	/	.	/	/	/
Cc1oc(-c2ccccc2)nc1Cn1nnc(C(=O)Nc2ccc3c(c2)OCCO3)c1N	/	/	.	/	/	/
O=S(=O)(c1ccc(Cl)cc1)N1CCN(C/C=C/c2ccccc2)CC1	/	/	.	/	/	/
CC(Sc1nc(-c2ccccc2)cc(C(F)(F)F)n1)C(=O)O (stereo not given)	.	.	.	.	.	?
CCOc1ccc(CN(C)C(=O)c2ccc3ccccc3n2)cc1	.	.	.	.	.	.
COc1cccc(OC)c1OCCCCN1CCCC1	.	.	.	.	.	.
O=C(NCC(F)(F)F)c1ccc(CN(C(=O)/C=C/c2ccccc2)C2CC2)cc1	/	/	.	/	/	/
COc1cc(-c2cc(OC)c3c(C)oc(C)c3c(=O)c2)ccc1OC(=O)c1ccccc1C	/	/	.	/	8.2µM	5.2µM
CCN(c1ccccc1)c1nnc(NC(=O)Nc2ccc(Br)c(C)c2)s1	/	/	.	/	4.1µM	3.3µM
SMILES	Gal4-VP16 FLuc	RORgamma inh	LDHA inh	IL-1B inflam inh	TDP1 cell noCPT	DT40 TDP1 CPT
N#Cc1ccccc1Sc1ccccc1C(=O)OCC(=O)Nc1ccc(N2CCOCC2)cc1	/	/	.	/	/	/
CCOC(=O)c1cc(-c2ccc(F)cc2)n(CCC(=O)Nc2nc3cc(C)c(C)cc3s2)c1C	/	/	.	/	?	?
Cc1cccc(OCCNc2ccc(C(F)(F)F)cc2[N+](=O)[O-])c1	?	.	.	.	.	.
O=C(CSc1nnc(-c2ccccn2)n1Cc1ccco1)c1ccc(Cl)cc1	.	?	.	.	29µM	16µM
C/C(=N\NC(=S)NCc1ccccc1)c1ccc2ccccc2c1	4.5µM	2.5µM	.	.	7.3µM	6.5µM
Cc1ccccc1Cc1c(C)nc2c(C(=O)NCc3ccc4c(c3)OCO4)cnn2c1C	.	.	.	.	?	18µM
OC1CCN(Cc2nnc(-c3ccccc3Cl)o2)CC1	/	/	.	/	/	/
